Assay results taken from PubChem BioAssay AID1159580 (chemical genetic matrix, 2015).
About 2,000 (36%) of roughly 5,500 compounds were called active. Inconclusive results (about 18%) are left out. No stated cut-off is given here; in the data, active means normalized growth mostly below about 0.91 (no sharp cut-off); inconclusive means no clear call, values can overlap the other calls; inactive means mostly above about 0.92. The list shows a part of the results.

Experiment: chemical genetic growth profiling, strain panel (AID 1159580);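 further: tested at 20 µM; growth read once vehicle control cultures reached saturation at 30 °C; 1 = growth at the plate median or of vehicle wells; lower values mean less growth of the strain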
Conditions: S. cerevisiae deletion strains, growth OD

Measured: normalized growth

COC(=O)[C@@H]1OC(=O)C2OC23[C@@]1(C)CCC1[C@]2(C)C(C[C@H](O)[C@]13C)C(C)(C)[C@H](OC(C)=O)C[C@@H]2OC(C)=O (some centres not stated)
inactive: locus YAL021C, strain ccr4, active compounds read low 1.01 | locus YAL026C, strain drs2, active compounds read low 1.01 | locus YAL030W, strain snc1, active compounds read low 1.01 | locus YBL061C, strain skt5, active compounds read low 1.01 | locus YBR009C, strain hhf1, active compounds read low 1.03 | locus YBR021W, strain FUR4, active compounds read low 1.01 | locus YBR023C, strain chs3, active compounds read low 1.02 | locus YBR171W, strain sec66, active compounds read low 1.02 | locus YBR229C, strain ROT2, active compounds read low 1.01 | locus YBR231C, strain swc5, active compounds read low 1.01 | locus YBR279W, strain paf1, active compounds read low 1.02 | locus YCL011C, strain gbp2, active compounds read low 1 | locus YCL016C, strain dcc1, active compounds read low 1.02 | locus YCL029C, strain bik1, active compounds read low 0.999 | locus YCL061C, strain MRC1, active compounds read low 1.02 | locus YCL069W, strain vba3, active compounds read low 1.01 | locus YCR088W, strain abp1, active compounds read low 1.02 | locus YDL005C, strain med2, active compounds read low 1.02 | locus YDL035C, strain GPR1, active compounds read low 1.04 | locus YDL040C, strain nat1, active compounds read low 1.01 | locus YDL074C, strain BRE1, active compounds read low 1.04 | locus YDL101C, strain DUN1, active compounds read low 1 | locus YDL134C, strain PPH21, active compounds read low 1 | locus YDL185W, strain tfp1, active compounds read low 1 | locus YDL192W, strain arf1, active compounds read low 1.01 | locus YDR001C, strain nth1, active compounds read low 1.01 | locus YDR069C, strain doa4, active compounds read low 1.03 | locus YDR101C, strain arx1, active compounds read low 1 | locus YDR137W, strain rgp1, active compounds read low 1.05 | locus YDR159W, strain sac3, active compounds read low 1.01 | locus YDR162C, strain NBP2, active compounds read low 1.02 | locus YDR195W, strain ref2 0.98 | locus YDR297W, strain sur2, active compounds read low 1.01 | locus YDR318W, strain mcm21, active compounds read low 1.01 | locus YDR334W, strain swr1, active compounds read low 1.02 | locus YDR335W, strain msn5, active compounds read low 1.05 | locus YDR388W, active compounds read low 0.989 | locus YDR392W, strain spt3, active compounds read low 1.03 | locus YDR502C, strain sam2, active compounds read low 0.993 | locus YEL003W, strain gim4, active compounds read low 1.02 | locus YEL037C, strain rad23, active compounds read low 1.01 | locus YEL061C, strain CIN8 (second series), active compounds read low 1.02 | locus YEL061C, strain CIN8, active compounds read low 1.01 | locus YER015W, strain faa2, active compounds read low 1.02 | locus YER016W, strain bim1, active compounds read low 1.01 | locus YER110C, active compounds read low 0.995 | locus YER111C, strain swi4, active compounds read low 1.01 | locus YER155C, strain BEM2 (second series), active compounds read low 1.02 | locus YER155C, strain BEM2, active compounds read low 1 | locus YER167W, strain BCK2, active compounds read low 1.02 | locus YFR010W, strain ubp6, active compounds read low 1.01 | locus YGL078C, strain dbp3, active compounds read low 0.994 | locus YGL086W, strain mad1, active compounds read low 1 | locus YGL167C, strain pmr1, active compounds read low 1.02 | locus YGL173C, strain kem1, active compounds read low 1.01 | locus YGL227W, strain vid30, active compounds read low 1.03 | locus YGL240W, strain doc1, active compounds read low 1.04 | locus YGL248W, strain PDE1, active compounds read low 1.01 | locus YGL253W, strain hxk2, active compounds read low 1.02 | locus YGR135W, strain pre9, active compounds read low 0.981 | locus YGR252W, strain gcn5, active compounds read low 0.989 | locus YHR013C, strain ard1, active compounds read low 1.02 | locus YHR027C, strain rpn1, active compounds read low 1.02 | locus YHR030C, strain SLT2, active compounds read low 0.999 | locus YHR079C, strain IRE1 (second series), active compounds read low 1.01 | locus YHR079C, strain IRE1, active compounds read low 0.977 | locus YHR094C, strain hxt1, active compounds read low 0.995 | locus YHR129C, strain ARP1, active compounds read low 1.01 | locus YHR142W, strain chs7, active compounds read low 1.02 | locus YHR200W, strain rpn10, active compounds read low 0.987 | locus YIL066C, strain RNR3, active compounds read low 1.03 | locus YIL073C, strain SPO22, active compounds read low 1.05 | locus YIL125W, strain kgd1, active compounds read low 0.998 | locus YIR030C, strain dcg1, active compounds read low 1.01 | locus YJL092W, strain hpr5, active compounds read low 1.02 | locus YJL095W, strain BCK1 (second series), active compounds read low 1.02 | locus YJL095W, strain BCK1, active compounds read low 1 | locus YJL115W, strain asf1, active compounds read low 1.02 | locus YJL129C, strain trk1, active compounds read low 1 | locus YJL134W, strain LCB3, active compounds read low 1.01 | locus YJL154C, strain vps35, active compounds read low 1.01 | locus YJL164C, strain tpk1, active compounds read low 1.02 | locus YJL166W, strain qcr8, active compounds read low 1.01 | locus YJL168C, strain set2, active compounds read low 0.991 | locus YJL187C, strain SWE1 (second series), active compounds read low 1 | locus YJL187C, strain SWE1, active compounds read low 1 | locus YJR043C, strain POL32, active compounds read low 1.01 | locus YJR066W, strain TOR1, active compounds read low 0.906 | locus YKL009W, strain mrt4, active compounds read low 1 | locus YKL068W, active compounds read low 1.01 | locus YKL085W, strain MDH1 (second series), active compounds read low 1 | locus YKL085W, strain MDH1, active compounds read low 1 | locus YKL160W, strain elf1, active compounds read low 1.02 | locus YKL190W, strain CNB1, active compounds read low 1.01 | locus YKR001C, strain vps1, active compounds read low 0.98 | locus YKR026C, strain gcn3, active compounds read low 1.01 | locus YKR091W, strain srl3, active compounds read low 1.01 | locus YLL001W, strain dnm1, active compounds read low 1.02 | locus YLL026W, active compounds read low 1.01 | locus YLL041C, strain sdh2, active compounds read low 1 | locus YLR027C, strain aat2, active compounds read low 1.02 | locus YLR039C, strain RIC1, active compounds read low 1.03 | locus YLR058C, strain SHM2, active compounds read low 1.02 | locus YLR102C, strain apc9, active compounds read low 0.997 | locus YLR113W, strain HOG1, active compounds read low 1.04 | locus YLR221C, strain rsa3, active compounds read low 1.01 | locus YLR258W, strain gsy2, active compounds read low 1.01 | locus YLR262C, strain YPT6 (second series), active compounds read low 1 | locus YLR268W, strain sec22, active compounds read low 1.02 | locus YLR320W, strain mms22, active compounds read low 1.02 | locus YLR330W, strain CHS5, active compounds read low 1.01 | locus YLR342W, strain FKS1, active compounds read low 1.01 | locus YLR357W, strain rsc2, active compounds read low 1.02 | locus YLR370C, strain arc18, active compounds read low 1.02 | locus YLR371W, strain rom2, active compounds read low 1 | locus YLR384C, strain iki3, active compounds read low 1 | locus YLR418C, strain cdc73, active compounds read low 1.01 | locus YML016C, strain PPZ1, active compounds read low 1 | locus YML032C, strain rad52, active compounds read low 0.994 | locus YML120C, strain ndi1, active compounds read low 1.01 | locus YML124C, strain tub3, active compounds read low 1 | locus YMR058W, strain fet3, active compounds read low 1.02 | locus YMR078C, strain ctf18, active compounds read low 1 | locus YMR125W, strain sto1, active compounds read low 1.01 | locus YMR129W, active compounds read low 1 | locus YMR205C, strain PFK2, active compounds read low 1.02 | locus YMR223W, strain ubp8, active compounds read low 0.99 | locus YMR231W, strain pep5, active compounds read low 1 | locus YMR263W, strain SAP30, active compounds read low 1.01 | locus YMR307W, strain GAS1, active compounds read low 1 | locus YNL067W, strain RPL9B, active compounds read low 1 | locus YNL071W, strain lat1, active compounds read low 1.01 | locus YNL183C, strain NPR1, active compounds read low 0.938 | locus YNL209W, strain ssb2, active compounds read low 1.01 | locus YNL233W, strain BNI4, active compounds read low 1 | locus YNL248C, strain rpa49, active compounds read low 1.01 | locus YNL250W, strain rad50, active compounds read low 0.989 | locus YNL271C, strain bni1, active compounds read low 1.01 | locus YNL298W, strain CLA4, active compounds read low 1 | locus YNL307C, strain MCK1, active compounds read low 0.998 | locus YNL322C, strain KRE1 (second series), active compounds read low 1.02 | locus YNR049C, strain mso1, active compounds read low 1.02 | locus YNR052C, strain pop2, active compounds read low 0.993 | locus YOL006C, strain TOP1, active compounds read low 1.08 | locus YOL012C, strain htz1 1.19 | locus YOL147C, strain pex11, active compounds read low 1 | locus YOR001W, strain rrp6, active compounds read low 1 | locus YOR061W, strain CKA2, active compounds read low 1.03 | locus YOR069W, strain VPS5, active compounds read low 1.01 | locus YOR070C, strain gyp1, active compounds read low 1.02 | locus YOR080W, strain dia2, active compounds read low 1 | locus YOR083W, strain WHI5, active compounds read low 1.02 | locus YOR106W, strain vam3, active compounds read low 1.03 | locus YOR136W, strain idh2, active compounds read low 0.994 | locus YOR144C, strain elg1, active compounds read low 0.996 | locus YOR184W, strain ser1, active compounds read low 1.03 | locus YOR231W, strain MKK1, active compounds read low 0.989 | locus YOR265W, strain rbl2, active compounds read low 0.995 | locus YOR270C, strain vph1, active compounds read low 0.986 | locus YOR290C, strain snf2, active compounds read low 1.04 | locus YOR316C, strain cot1, active compounds read low 0.996 | locus YPL051W, strain arl3, active compounds read low 1.02 | locus YPL078C, strain atp4, active compounds read low 1.03 | locus YPL106C, strain sse1, active compounds read low 1.04 | locus YPL240C, strain hsp82, active compounds read low 1.01 | locus YPL241C, strain CIN2, active compounds read low 1.01 | locus YPL256C, strain CLN2, active compounds read low 0.979 | locus YPR119W, strain clb2, active compounds read low 1 | locus YPR141C, strain kar3, active compounds read low 1.01 | locus YPR163C, strain tif3, active compounds read low 0.996 | locus YPR167C, strain met16, active compounds read low 1 | strain wtn01, active compounds read low 1
